High-throughput results from PubChem BioAssay.
A selection: hits, their analogues and other compounds. The true share with any hit is near 7.4%.
Rab9 promoter act: Rab9 promoter activation; Huh7 Rab9 promoter-luciferase reporter, luminescence, 24 h; Potency, µM (series often up to 9.22 µM), without a hit: at the highest dose activation, negative = inhibition, most hits filed as activators; hit rate 2.8% among 320,000; further: % of control where 0% means no effect; nearly all actives have a fitted effect of over 60% in size
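Luciferase signal after 10 min detection reagent at ambient indicates Rab9 promoter upregulation; stably transfected Huh7 cells were treated 24 h with compound in DMSO at 37 °C, 5% CO2.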
Luc counter: Kinase-Glo luciferase inhibition (counter-screen); Kinase-Glo luciferase, ATP luminescence, 8 min; Potency, µM (top dose mostly 38.3 µM), without a hit: top-dose activity change, negative = inhibition, hits mostly inhibitors; hit rate 0.28% among 200,000; further: on the % scale 0 is the no-effect control and ±100 the full control effect; nearly all actives have a fitted effect of over 60% in size
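Substrate mix (final 50 mM imidazole pH 7.2, 50 mM KCl, 7 mM MgCl2, 10 uM ATP, 0.01% Tween 20, 0.05% BSA) plus pin-tool compound, then Kinase-Glo detection mix; 8 min ambient, luminescence read.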
FLuc modulator: counter-screen for miR-21 project: firefly luciferase inhibitors or activators | hit rate 6.9% among 360,000 | purified FLuc, Km substrates, luminescence inhibition | AID 588342 | P08659 | Potency, µM (doses to about 57.5 µM), for the others: at the highest dose activity change, negative = inhibition, most hits filed as inhibitors;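 further: plate controls were vehicle for no effect and reference inhibitor for full effect; nearly all actives have a fitted effect of over 55% in size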
Target sequence (P08659 whole entry, looked up): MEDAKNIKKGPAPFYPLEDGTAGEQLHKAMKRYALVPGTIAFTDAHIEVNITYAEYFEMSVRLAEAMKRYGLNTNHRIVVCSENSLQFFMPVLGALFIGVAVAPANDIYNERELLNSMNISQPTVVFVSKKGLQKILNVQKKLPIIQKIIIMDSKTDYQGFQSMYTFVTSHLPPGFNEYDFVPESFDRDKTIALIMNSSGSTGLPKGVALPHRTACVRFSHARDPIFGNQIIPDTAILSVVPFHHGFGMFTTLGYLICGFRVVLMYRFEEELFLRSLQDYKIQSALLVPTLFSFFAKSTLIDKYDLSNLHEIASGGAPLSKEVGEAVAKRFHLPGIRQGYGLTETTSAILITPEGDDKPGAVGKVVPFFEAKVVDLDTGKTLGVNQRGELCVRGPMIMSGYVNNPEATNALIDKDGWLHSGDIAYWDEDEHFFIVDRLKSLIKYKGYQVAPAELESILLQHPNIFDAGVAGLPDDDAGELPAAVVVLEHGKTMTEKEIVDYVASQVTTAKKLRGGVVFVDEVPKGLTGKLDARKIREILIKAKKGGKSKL
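Purified P. pyralis luciferase, 10 nM final, with Km-level 10 uM D-luciferin and 10 uM ATP in 50 mM Tris acetate pH 7.5, 10 mM Mg acetate, 0.01% Tween-20, 0.05% BSA; 6-point qHTS titration about 60 µM downward; luminescence read.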
ELG1 genotoxic: genotoxicity induction in ELG1-luciferase HEK293T cells; HEK293T ELG1-luciferase reporter, luminescence, 16 h; Potency, µM (titrated, usually from 46 µM), without a hit: at the highest dose activity change, positive = activation, actives largely listed as activators; hit rate 1.3% among 330,000; AID 504466; further: % of control where 0% means no effect; nearly all actives have a fitted effect of over 60% in size
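Genotoxic stress is detected as increased luminescence from luciferase-tagged ELG1 in HEK293T cells, measured with ONE-Glo after a 16 hr treatment at 37 °C.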
NPC1 prom act: NPC1 promoter activation; Huh7 NPC1 promoter luciferase reporter, 24 h; AID 485313; hit rate 2.4% among 320,000; Potency, µM (titrated, usually from 9.22 µM), without a hit: at the highest dose activation, hits mostly activators; further: % of control where 0% means no effect; nearly all actives have a fitted effect of over 60% in size
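Stable NPC1-promoter luciferase Huh7 line; cpd (DMSO) 24 h, 37 °C, 5% CO2; Amplite luciferase reagent 10 min RT; luminescence readout. qHTS format.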
SMN2 splice up: enhancers of SMN2 splice variant expression | Potency, µM (titrated, usually from 46.1 µM), without a hit: top-dose activity change, positive = activation, actives largely listed as activators | AID 1458 | hit rate 2.8% among 210,000 | HEK293 SMN2-luciferase splicing reporter, luminescence, 30-36 h; further: % of control where 0% means no effect; nearly all actives have a fitted effect of over 55% in size
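HEK293 cells carry an SMN2 […]–luciferase reporter in which exon 7 inclusion puts luciferase in frame. Cells were plated 10-12 h before compound addition, then incubated 30-36 h at 37C. ONE-Glo luminescence was read; sodium butyrate at 4.5 mM final served as control.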
Starred values were filed as active, the others as inactive; u = inconclusive; x = no result given. The call rests on the fitted dose curve; in most records, active means well fitted curve in the direction sought with a large enough effect; inconclusive means small, poorly fitted or top-dose-only effect, or another doubt; inactive means no such curve, though single readings can be large; an effect the other way counts as inactive or inconclusive. Potency means the concentration at half of the fitted maximal effect.

SMILES	Rab9 promoter act	Luc counter	FLuc modulator	ELG1 genotoxic	NPC1 prom act	SMN2 splice up
O=C(CCCOc1ccccc1)N1CCCCC1	u	-29%	1.5µM*	0.46µM*	0.5µM*	2.5µM*
COC(=O)c1ccccc1NC(=O)c1ccccc1OC	-2%	-5%	0%	-4%	-1%	-13%
COc1ccc(-c2nc(=S)c3c([nH]2)Oc2ccc(C)cc2C3)cc1O	15%	-1%	-3%	2%	19%	10%
CC(C(=O)O)c1ccc(N2Cc3ccccc3C2=O)cc1 (stereo not drawn)	0.32µM*	u	0.27µM*	11%	0.089µM*	1.3µM*
Brc1cccc(-c2cnco2)c1	-4%	2%	-1%	3%	-6%	x
COC(=O)/C(=C/c1ccc(OC)cc1)NC(=O)c1ccco1	1%	3%	-2%	0%	-2%	-6%
Cc1ccc(C)c(NC(=O)/C(C#N)=C/c2ccc[nH]2)c1	14%	x	-4%	0%	24%	x
O=C(Nc1cccc(O)c1)c1cc(-c2cccs2)on1	-2%	x	0.85µM*	12µM*	-1%	x
O=C(CSc1nc2ccccc2n1-c1ccccc1)Nc1ncc(Cl)cc1Cl	18%	2%	-3%	-10%	3%	4.5µM*
Cc1c(CNC(=O)C2CC2)c(-n2cccc2)n(Cc2ccccc2)c1C	13%	-2%	-2%	0%	2%	7%
N#Cc1nc(-c2ccccc2F)oc1NCCc1ccccc1	21%	-2%	27µM*	6%	21%	-4%
COc1ccc(N2CCN(C(CNC(=O)C(=O)NCC(OC)OC)c3ccco3)CC2)cc1 (stereo not drawn)	-4%	x	0%	-1%	1%	x
C/C(=N/NC(=O)c1ccc(C)s1)c1cccc(NC(=O)c2ccoc2C)c1	27%	x	17µM*	-19%	2%	x
CCCOc1ccc(N2C(=O)CC(SCC(N)C(=O)OCC)C2=O)cc1 (stereo not drawn)	0%	x	4%	-1%	-3%	x
CC(=O)Oc1ccc(C(=O)Nc2cccc(C(=O)NC(C)(C)C)c2)cc1	-8%	10%	19µM*	1%	2%	-23%
CC(Sc1nc2ccccc2n1C)C(=O)Nc1ccc(N2CCOCC2)cc1 (stereo not drawn)	-2%	-3%	17µM*	21%	-1%	-17%
N/C(=N\OC(=O)c1ccco1)c1ccccc1	9%	u	6.7µM*	u	21%	22µM*
COc1ccc(C(=O)NCCCNC(=O)c2cnccn2)cc1	0%	x	2%	4%	1%	x
N#Cc1c(C#N)c(-c2ccccc2)n(-c2ccc(C(=O)O)cc2)c1N	2%	-1%	1%	0%	0%	-13%
Cc1ccc(C(=O)Nc2ccccc2C(=O)N2CCCCCC2)cc1	0%	x	-16%	-1%	1%	x
O=C(c1ccncc1)c1ccc(NC(=O)c2cccs2)cc1	18%	-3%	u	-5%	7%	-33%
CCC(NC(=O)COc1cc2c(c3oc(=O)c(C)c(C)c13)CCC(C)(C)O2)C(=O)O (stereo not drawn)	-8%	x	3%	0%	-4%	x
COc1cccc([C@@H]2Oc3ccc(Br)cc3C[C@H]2OC(=O)Nc2cc(OC)c(OC)c(OC)c2)c1	x	1%	x	x	x	-9%
O=C1N=c2ccccc2=C1c1sc(NS(=O)(=O)Cc2ccccc2)nc1O	-3%	x	11µM*	4%	2%	x
Cc1c(C(=O)Nc2cccc3cccnc23)oc2ccccc12	u	1%	-18%	18%	26%	3%
SMILES	Rab9 promoter act	Luc counter	FLuc modulator	ELG1 genotoxic	NPC1 prom act	SMN2 splice up
Cc1ccc(C(=O)NCCCc2ccccc2)s1	u	-4%	21µM*	u	4µM*	13µM*
CCn1cc(C(=O)NCc2ccc(F)cc2)c(=O)c2cc(S(=O)(=O)N(C)C)ccc21	x	x	-5%	x	x	-2%
CC(=O)Nc1ccc(-c2nc3cc(Cl)ccc3o2)cc1	0.79µM*	x	1.3µM*	2.1µM*	0.5µM*	x
O=C(Nc1ccc2c(c1)OCCO2)c1cc2sccc2n1Cc1ccc(F)cc1	28%	0%	u	-1%	13%	-30%
COc1cccc(CNC(=O)Cn2c(=O)cc(C(F)(F)F)c3c(C)nn(C)c32)c1OC	x	x	0%	x	x	x
O=C(NC1=NCCS1)c1cccc(OC(F)F)c1	1.3µM*	-3%	12µM*	5.8µM*	2.2µM*	11µM*
CCOC(=O)c1cc(OC(=O)c2ccc(Cl)cc2)n(-c2ccccc2)n1	x	x	-16%	x	x	-7%
Cc1c(Cl)cccc1NC(=O)CCn1cnnn1	x	x	2%	x	x	-1%
COc1ccc(N2CCN(c3cnc4ccccc4n3)CC2)cc1	u	2%	13µM*	u	u	u
CCOc1ccc(-n2nc3cc(C)c(N)cc3n2)cc1	0.45µM*	x	0.34µM*	u	0.45µM*	x
COc1ccc(CSc2nc3ccccc3[nH]2)cc1	0.5µM*	8.9µM*	1.5µM*	u	0.4µM*	u
CCOc1ccc2nc(SCC(=O)N(C)C)[nH]c2c1	3.5µM*	0%	19µM*	16µM*	4µM*	24%
O=c1oc(Nc2ccccc2Cl)nc2ccccc12	u	-2%	15µM*	21µM*	3.5µM*	u
O=C(CS(=O)(=O)c1ccc(Cl)cc1)Nc1nc2ccc(Br)cc2s1	x	x	-5%	x	x	x
Cc1ccccc1CC(=O)Nc1cccnc1	0%	x	4%	9%	-5%	x
Cc1ccc(S(=O)(=O)N2CC3CCCC2C3)cc1 (stereo not drawn)	-1%	x	0%	0%	3%	x
COC(=O)CCC(=O)COc1ccc(OC)cc1C#N	2.5µM*	x	u	u	u	x
O=C(O/N=C(\c1ccccc1)c1ccccn1)c1ccc(Cl)c(Cl)c1	-3%	7%	2%	0%	-3%	-26%
COc1ccc(/C=N/N=C(\N)c2nonc2N)cc1OC	u	-8%	u	0%	u	109%
Cc1ccc2cc3cc(C(=O)N4CCCCC4C)oc3nc2c1 (stereo not drawn)	1.6µM*	-4%	3µM*	u	1.4µM*	11µM*
CC1CCCC(C)N1C(=O)c1cc(-c2ccc3c(c2)OCO3)on1 (stereo not drawn)	2µM*	x	11µM*	-1%	2µM*	x
O=C(Nc1ccc(Cl)cc1)C(Cl)C(=O)c1ccccc1 (stereo not drawn)	17%	x	15µM*	u	2%	x
